The values below come from article PMC7819943, “Rice protein-binding microarrays: a tool to detect cis-acting elements near promoter regions in rice”.

Over roughly 35,000 sequences, “fluorescence intensity (a.u.)” has its median near 10,000; the highest 2% begin near 52,000. The full list was thinned out, with the highest values kept by preference.

In the assay the target is T1, OsWOX13 (Oryza sativa, UniProt Q5QMM3 1-267).
T1 sequence: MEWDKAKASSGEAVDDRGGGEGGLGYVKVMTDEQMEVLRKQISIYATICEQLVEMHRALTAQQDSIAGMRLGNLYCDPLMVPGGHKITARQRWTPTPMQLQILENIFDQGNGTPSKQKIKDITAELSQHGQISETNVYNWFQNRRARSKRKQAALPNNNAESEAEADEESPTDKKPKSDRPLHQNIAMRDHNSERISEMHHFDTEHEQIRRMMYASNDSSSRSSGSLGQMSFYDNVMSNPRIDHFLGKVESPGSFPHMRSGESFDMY
Put plainly: protein-binding microarray (RPBM); PBS, 2% BSA, 51.3 ng/ul salmon testes DNA, 50 uM zinc acetate, 200 nM TF, 25 C, 1 h; high values mean tight binding. Conditions: protein: recombinant; tags: N-terminal polyhistidine and DsRed monomer fusion (pET32a); label: CyDye5-dUTP incorporated in the synthesized complementary strand; 3' TTTTT single-stranded linker to array surface; dsDNA, one strand shown. The procedure, abridged:
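Per-feature fluorescence intensity (arbitrary units), read on an Axon 4000B scanner, is the binding signal. Transcription factors carrying an N-terminal polyhistidine tag and DsRed fusion were expressed in E. coli BL21-CodonPlus and purified on Ni–NTA. A custom Agilent array, made double-stranded by primer extension with Cy5-dUTP and blocked with 2% BSA, was incubated with 200 nM protein in PBS, 2% BSA, salmon testes DNA and 50 µM zinc acetate at 25 °C for 1 h and then washed.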
“TTAACAGATTCTTCTTAATTAATAAATAAGCTGTCATGATCGGAGTCACCTAGTGCAG”: the binding signal is 17300 fluorescence intensity (a.u.). For “TTGATTAGATGCGCTGTGTGGCTTCTTGTTCAGTGACAGGCGGAGTCACCTAGTGCAG”, the binding signal is 32400 fluorescence intensity (a.u.). Turning to “ACTATGCCAATTAAAATAAATCAATACAATAGGTATGATTCGGAGTCACCTAGTGCAG”, the binding signal was 9790 fluorescence intensity (a.u.). Consider “TACAACAAATCAATAATACTCAATTTCCATGTAGTTTGATCGGAGTCACCTAGTGCAG”, for which the binding signal is 7890 fluorescence intensity (a.u.). For “TTGATAGTAAATCAAACATTAATAAAGGCCTGTTCACTTTCGGAGTCACCTAGTGCAG” the value was 8860 fluorescence intensity (a.u.); for “CCAGATTGAGCTGTTGCGCACCACCATCCTGACCAGCTGCCGGAGTCACCTAGTGCAG”, 17400 fluorescence intensity (a.u.); for “ATGACAGCAATTCCGATATCTAATAAGATTGAAAATATTGCGGAGTCACCTAGTGCAG”, 14800 fluorescence intensity (a.u.). For “CCAAATGATATAATCATGGCACATGGAGTACTGCTTAAGACGGAGTCACCTAGTGCAG” the value was 9170 fluorescence intensity (a.u.).

For “CTAAAATTGGAGACGTCACTACAAACGTACGCACTCTTTGCGGAGTCACCTAGTGCAG”, the binding signal was 6760 fluorescence intensity (a.u.). Take “AGTAAATTGGTGTATGATTAGATTAACATGTTAAATGTATCGGAGTCACCTAGTGCAG”: the binding signal was 53500 fluorescence intensity (a.u.). In the case of “TTTAATTGGTTAAATGAACTATGTAATGTTATAATTATATCGGAGTCACCTAGTGCAG”, the binding signal was 33200 fluorescence intensity (a.u.).

“GATTAATTAATTATTATCCATTGTACACTTCGAAAATTGGCGGAGTCACCTAGTGCAG”: the binding signal is 60500 fluorescence intensity (a.u.).

Consider “TAAGATAAATTAATTGGTAACCTTGTATGTCCATAAGGGTCGGAGTCACCTAGTGCAG”, for which the binding signal was 45400 fluorescence intensity (a.u.). Turning to “GTACATTTTAATGATTATATTATGATGATGAAAATTGTATCGGAGTCACCTAGTGCAG”, the binding signal was 15300 fluorescence intensity (a.u.). “CGGCGTTAATTGTCCTTCGATCCATTATTACAGAAACACTCGGAGTCACCTAGTGCAG”: the binding signal was 15400 fluorescence intensity (a.u.). For “GAAATAGATTAATTATAGCTAAAACATTTTCTCGACCTTGCGGAGTCACCTAGTGCAG”, the binding signal is 52800 fluorescence intensity (a.u.).

For the sequence “AGATAATTTAATTGTTAACCATGTATGGCTGTAAGGGTATCGGAGTCACCTAGTGCAG”, the binding signal is 43900 fluorescence intensity (a.u.). For “ATTAAAACTTAATTAAATATACTAATAGCTTTCTCATTTTCGGAGTCACCTAGTGCAG” the value was 7350 fluorescence intensity (a.u.); for “AAAATTGAAATTTTCAACATTAAATTTGGATTAGATTTTGCGGAGTCACCTAGTGCAG”, 19200 fluorescence intensity (a.u.).

As for “ATGAGATAAATTGATTGTTAACCATGTATGTCTCTAAGGTCGGAGTCACCTAGTGCAG”, the binding signal is 56400 fluorescence intensity (a.u.). Under “TAGAATAAATTGATTTAATTAAATGTAACATTAAATATATCGGAGTCACCTAGTGCAG” stands 10100 fluorescence intensity (a.u.). In the case of “GGGGATAATTTTGTAGCTCGATGACAAGTTGATTTGGTGTCGGAGTCACCTAGTGCAG”, the binding signal is 19200 fluorescence intensity (a.u.).

With “ATCGAATTGAGGGAGATAAATTGATCTTGTTTTAATAATTCGGAGTCACCTAGTGCAG”, the binding signal was 3450 fluorescence intensity (a.u.). Take “CTTTAATTACCACCCGATCTCACCAACAAGCGGGGCAGCTCGGAGTCACCTAGTGCAG”: the binding signal was 20400 fluorescence intensity (a.u.). Under “AAACGATTGATCACAATCCACGCATCGTGCCTCTCTCGCCCGGAGTCACCTAGTGCAG” stands 14300 fluorescence intensity (a.u.); under “GTCTCGTAATTTTCTGTTGAACTATGTAATTGATTTCTTTCGGAGTCACCTAGTGCAG”, 10500 fluorescence intensity (a.u.). Consider “TGCCACTCAAGTACAATTATTCCCATTAATTCGCTCCATTCGGAGTCACCTAGTGCAG”, for which the binding signal is 5600 fluorescence intensity (a.u.). “TTATGATATATTGATCGTAGGATTGGGATTGGGATCCTATCGGAGTCACCTAGTGCAG”: the binding signal is 15800 fluorescence intensity (a.u.). “TGTGATGTATTTGATTTATGATGTATTTATTTGTGTGTATCGGAGTCACCTAGTGCAG”: the binding signal was 20700 fluorescence intensity (a.u.). With “ATAAGTTAATTTAAATAAATGGAGTAGAATATTATGATAGCGGAGTCACCTAGTGCAG”, the binding signal was 26300 fluorescence intensity (a.u.).

For “CCGGGGATTGATTTGCCGAGTGTATTATTGATCGTATGATCGGAGTCACCTAGTGCAG”, the binding signal was 53500 fluorescence intensity (a.u.). With “AGTAATAAATTGATTGTATGTTATCTGGTGGTCTGAAACTCGGAGTCACCTAGTGCAG”, the binding signal was 57400 fluorescence intensity (a.u.). Turning to “GCATGACAAATGGCGTTAATTAGTCCACAAATAATATATACGGAGTCACCTAGTGCAG”, the binding signal was 3210 fluorescence intensity (a.u.). “CAAATATATTATAAAATTGCATTTAATAAAACTTATTTGGCGGAGTCACCTAGTGCAG”: the binding signal was 3450 fluorescence intensity (a.u.).

With “AATTTAATTAATGACAAATATAATTAGCTCTCTATCCAGGCGGAGTCACCTAGTGCAG”, the binding signal is 55500 fluorescence intensity (a.u.). Under “TGAATTACTCAATTGAATTGGTGTTATGTAATAAACTGCTCGGAGTCACCTAGTGCAG” stands 5970 fluorescence intensity (a.u.); under “ATTGATTGAGAAAATAATGTTGGTGAATAAATTGTTATATCGGAGTCACCTAGTGCAG”, 40700 fluorescence intensity (a.u.); under “ACTTAATTGGATAGATAAATTTAAGTTATATTTAATATGGCGGAGTCACCTAGTGCAG”, 64900 fluorescence intensity (a.u.). For the sequence “AGCTCTATAATTTTACAATTTAAAATTATATTATATAAAGCGGAGTCACCTAGTGCAG”, the binding signal was 20400 fluorescence intensity (a.u.). Under “GCATGTTGATTATACCAGTAAGTTTCACGCACGCACACCGCGGAGTCACCTAGTGCAG” stands 13000 fluorescence intensity (a.u.); under “ACATGTTAATTTTAACATTGACTAATAGTAAGTAGTGAGCCGGAGTCACCTAGTGCAG”, 25000 fluorescence intensity (a.u.). Turning to “AAAGGGATGAGATTGAAGCAATTCCCGTGACTAGAAAACGCGGAGTCACCTAGTGCAG”, the binding signal was 3320 fluorescence intensity (a.u.). On to “AAATTTAAATTTGAAGTTGATTTTAAGATATTTTCAACGTCGGAGTCACCTAGTGCAG”, for which the binding signal was 21000 fluorescence intensity (a.u.). In the case of “TTAGTTTATACTCAATTAATCATTCGCTAATGGCTTACCTCGGAGTCACCTAGTGCAG”, the binding signal is 5920 fluorescence intensity (a.u.). Consider “ACTGATAGAATTAGCTCTATGCATAATGCATGGCTGTCTCCGGAGTCACCTAGTGCAG”, for which the binding signal is 34300 fluorescence intensity (a.u.). Take “AAAGATTGAAACTCTGAACATTTAGGACAACGAACATCATCGGAGTCACCTAGTGCAG”: the binding signal is 14000 fluorescence intensity (a.u.). Under “CAAACAAGCCAGCTCAATCAATCATCGAGCTAGCTGAGCTCGGAGTCACCTAGTGCAG” stands 8080 fluorescence intensity (a.u.); under “CTCTGTAACTATATAATTTCGTGCCAGATCGAAACTATGTCGGAGTCACCTAGTGCAG”, 4040 fluorescence intensity (a.u.); under “GGTGTGTTTATAATTAATATACAGATTGTGTCACATTGTTCGGAGTCACCTAGTGCAG”, 8600 fluorescence intensity (a.u.).

Take “GAGCTATTAGATTGGCTATAGATAAATTAGAGCTAGTAGTCGGAGTCACCTAGTGCAG”: the binding signal is 31600 fluorescence intensity (a.u.).

As for “TATATATGAGCTATTAGATTGGCTATGGATGAATTGGAGCCGGAGTCACCTAGTGCAG”, the binding signal is 4900 fluorescence intensity (a.u.). On to “ATATTTGATTAGATCGGTAATGGATGGCTATAACGTATGCCGGAGTCACCTAGTGCAG”, for which the binding signal is 58500 fluorescence intensity (a.u.). Under “CAACTATTATATAAATTGGCTATTATATTAGCTATAGATGCGGAGTCACCTAGTGCAG” stands 11400 fluorescence intensity (a.u.). With “GATAAATTGACAATATTACCAAAATTTTAGTAAGATTGGCCGGAGTCACCTAGTGCAG”, the binding signal is 64900 fluorescence intensity (a.u.). Consider “TCAAGCTGCTAATCAATTGATATCAACTATATTATGGAAACGGAGTCACCTAGTGCAG”, for which the binding signal is 14600 fluorescence intensity (a.u.). Turning to “GTCAATCATTGTTCTATGAGCTAGATGATAAAGATGACAACGGAGTCACCTAGTGCAG”, the binding signal is 8180 fluorescence intensity (a.u.).

Turning to “TTTATGATTATATTCGTAATGCTACATAATTTGATATGATCGGAGTCACCTAGTGCAG”, the binding signal was 28100 fluorescence intensity (a.u.).

As for “ATGATTGATCGATCATCAAGCTAAAGATAATGCTATGCAACGGAGTCACCTAGTGCAG”, the binding signal is 55100 fluorescence intensity (a.u.). Regarding “AATAAAATAATAATTATATAATTTTAGTAAGATAATTGAACGGAGTCACCTAGTGCAG”, the binding signal was 19200 fluorescence intensity (a.u.). For the sequence “AGATAATTAAGTATTTTACGTAAAATAAGATAGTATTAATCGGAGTCACCTAGTGCAG”, the binding signal is 5240 fluorescence intensity (a.u.).

As to “TTATATTAATTGGCTATTAGATTAGCTATAGATAAATTGGCGGAGTCACCTAGTGCAG”, the binding signal was 60400 fluorescence intensity (a.u.).
